Data on 28 molecules can be found in ChEMBL document CHEMBL3988442, “University of Dundee, Small-Polar-MMV Screening Library” (2021).

SMILES strings stand for the structures. The whole screen tested about 53,000 compounds, of which about 900 (1.7%) showed an effect of 50% or more. The entries come from a sample that favours strong results as a whole.

For this assay, the system named is Mycobacterium tuberculosis. The assay is described as follows: Cornell - Phenotypic assay to identify agents that inhibit growth of Mycobacterium tuberculosis. Details: scale not given: direction of the effect not stated beside the values. To be noted: 10 mM as filed; unlikely as a test dose. It is filed as functional.
Consider `Cc1c[nH]c(CN(C)C(=O)[C@]23CNC[C@H]2CNC3)n1`, for which the “Percent Effect” value is -19.02%.
In the case of `COCCNc1cc(-c2ccccc2S(N)(=O)=O)c2cc[nH]c2n1`, the “Percent Effect” value is recorded as 21.18%.
The result for `CS(=O)(=O)N1CCN(C(=O)c2cc(-c3ccco3)cs2)CC1` reads 10.89%; that for `CC(=O)Nc1nc(C(=O)NCc2ccc(N3CCCC3)nc2)cs1`, -0.1463%; that for `CC(Oc1ccccc1C(F)(F)F)C(=O)NCC(N)=O` (stereo not drawn), -32.94%.
With `c1ccc(CN2CCC(Nc3ncnc4c3CCNCC4)C2)cc1` (stereo not drawn), the “Percent Effect” value is recorded as 21.59%.
The result for `COc1cccc(OC2CN(C(=O)c3ccnc(OC)c3)C2)c1` reads 17.3%; that for `CCOCC(O)CN1CCN(C(=O)c2ccncc2)CC1` (stereo not drawn), 18.36%.
The result for `CC(=O)N1CCC(c2nccnc2Nc2ncc(C)s2)CC1` reads 21.23%.
`Cc1cnc(N2C[C@@H]3CN(C4CCOC4)CCC[C@]3(C(=O)O)C2)nc1.O=C(O)C(F)(F)F` (stereo partly drawn): the “Percent Effect” value is recorded as 13.6%.
For `Cc1noc(NC(=O)c2ccccc2)n1`, the “Percent Effect” value turned out to be -1.268%.
Consider `Cn1ncc2ccc(C3CCCN(Cc4cccs4)C3)nc21` (stereo not drawn), for which the “Percent Effect” value stood at -1.871%.
Turning to `Cn1cc(CN2CCOC3(CCCN(c4cccc(F)c4)C3)C2)cn1.O=C(O)C(F)(F)F.O=C(O)C(F)(F)F` (stereo not drawn), the “Percent Effect” value was found to be -3.324%.
Under `COc1cc(NCc2ccncc2)c(-c2nn[nH]n2)cc1OC` stands 96.19%; under `CC(O)c1cccc(Nc2nc(NCCO)c3ccccc3n2)c1` (stereo not drawn), -13.85%.
Under `Cc1nnc(CN(Cc2ccccc2Br)C2CC2)o1` stands 42.91%.
Consider `CC(Oc1cc(Cl)cc(Cl)c1)C(=O)NCCOCC(N)=O` (stereo not drawn), for which the “Percent Effect” value is reported as -19.42%.
As to `COC(=O)c1ccn(CC(=O)Nc2nn(CC3CC3)c3ccccc23)n1`, the “Percent Effect” value turned out to be 50.91%.
The result for `CCOc1ncccc1NC(=O)N1CCC(n2cncn2)CC1` reads 14.59%.
In the case of `Cc1noc(NC(=O)c2cccc(Br)c2)n1`, the “Percent Effect” value turned out to be 106.3%.
The result for `Cc1ccc(S(=O)(=O)NCCc2ccoc2)s1` reads 103.3%.
In the case of `O=C(O)c1ccc(S(=O)(=O)Nc2c(F)cccc2-n2cccn2)cc1`, the “Percent Effect” value is recorded as 7.087%.
The result for `CC(C)n1cnnc1Cn1ccc2ncccc2c1=O` reads -16.96%; that for `COc1ccccc1C1(CNc2nnc(C)c(C)c2C#N)CCCC1`, 86.76%.
The result for `O=C(CCn1cc(Cl)cn1)N1CCN(CC2CC2)[C@@H]2CS(=O)(=O)C[C@@H]21` reads -27.81%; that for `CCN(Cc1ncc(C(C)(C)C)o1)Cc1ccccc1C`, -5.269%.
In the case of `CC(C)CN1C[C@H](COCc2ccccc2)Oc2ncccc2C1=O`, the “Percent Effect” value is reported as -10.08%.
Under `Cc1nc(CN2C[C@H]3C[C@H](C(=O)NCC4CC4)N(C)[C@H]3C2)cs1.O=C(O)C(F)(F)F.O=C(O)C(F)(F)F.O=C(O)C(F)(F)F` stands -25.01%.
